# Results as given in PubChem BioAssay.
# Inconclusive results are not listed. Active and inactive are the calls of the source. Unless noted, how the calls were made is not given here.
# What was measured:
# [1] = rapamycin-like changes in RPL19A-GFP expression – cell-based, S. cerevisiae, multiplex flow cytometry, primary screen (AID 1862; in the data active means percent of DMSO control GFP below about 86%;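 further: lower values mimic rapamycin by blocking the RPL19A rise seen in DMSO cells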); conditions: S. cerevisiae RPL19A-GFP strain, flow cytometry fluorescence, 3 h; at 10 µM; stronger effect = lower value
# [2] = TOR pathway GLN3 branch reporter MEP2-GFP changes – S. cerevisiae, multiplex flow cytometry, primary screen (AID 1867;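 active means GFP response, as percent of the DMSO control, above the screen-wide mean plus 3 SD, about 139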;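 further: median GFP channel fluorescence of barcode-gated MEP2-GFP cells measured by flow cytometry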); conditions: S. cerevisiae MEP2-GFP strain, 3 h, at 10 µM, stronger effect = higher value
# [3] = TOR pathway RTG branch CIT2 reporter changes – S. cerevisiae, GFP fusion, multiplex flow cytometry, primary screen (AID 1870;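 active means percent response above a set limit, the screen-wide mean plus 3 SD, cut at about 130% in these data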;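 further: barcoded CIT2-GFP strain pooled with four other GFP strains with rapamycin as positive control; median GFP fluorescence per well over plate mean of DMSO wells so 100% = DMSO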); conditions: S. cerevisiae CIT2-GFP expression, 3 h, at 10 µM, stronger effect = higher value
# [4] = TOR pathway LAP4-GFP level changes – S. cerevisiae, multiplex flow cytometry, primary screen (AID 1873;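 active means GFP signal, as percent of the solvent control, above the screen mean plus 3 SD, about 149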); conditions: S. cerevisiae LAP4-GFP expression, 3 h, at 10 µM, stronger effect = higher value
# [5] = reduced mouse 2C T cell binding to pMHC/ICAM-1 vesicles – MLPCN validation set, flow cytometry, LFA-1/ICAM-1 modulator project, pilot screen (AID 2523;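 active means response below a set limit, under 55% cells CD8-positive and vesicle-bound, and CD8 cells' 90th-percentile brightness under 279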;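 on vesicle binding response: mean PE anti-B7-1 fluorescence of CD8+ cells relative to row control; 100% = QL9-loaded vesicles with DMSO vehicle in the same plate row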); conditions: 2C mouse CD8+ T cells, at 7 µM, stronger effect = lower value; double positive events: measured here: CD8+/vesicle+ event percentage
# [6] = target: Integrin beta-1 (Homo sapiens) + Integrin alpha-4 (Homo sapiens) (UniProt P13612+P05556); assay: alpha4beta1 integrin LIBS antibody binding reduction – U937 cells, HUTS-21 mAb, flow cytometry, validation set, VLA-4 allosteric modulator project, pilot screen (AID 2674;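 active means inhibition above 50%, about 3 SD of the validation set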;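 further: antibody binding induced by the VLA-4 ligand LDV present at three times its Kd; 0% = LDV ligand with antibody and no compound and 100% = antibody without LDV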); conditions: HUTS-21 LIBS mAb binding, at 6.7 µM, stronger effect = higher value
# [7] = calorie-restriction mimetic ROS inhibitors, yeast – validation compound set, pilot screen (AID 2706;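 active means superoxide response below 65% of plate, a cut near 3 SD across the whole screen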;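 further: yeast exposed to compound for one week at 30 degrees C before staining; 100% = mean of all compound wells on the same plate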); conditions: S. cerevisiae aging, superoxide DHE fluorescence; at 10 µM; stronger effect = lower value
# [8] = target: Beta-adrenergic receptor kinase 1 (Homo sapiens) (UniProt P25098); assay: GRK2 binders displacing RNA aptamer, biochemical, validation, human GRK2, bead flow cytometry (AID 488806;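 active means aptamer binding inhibition above 30%, about 3 SD of noise from non-fluorescent compounds; inactive means inhibition at or below 30%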); conditions: bead-bound GRK2, FAM-aptamer displacement, at 10 µM, stronger effect = higher value
# [9] = target: AP-2 complex subunit beta (Homo sapiens) (UniProt P63010); assay: beta-arrestin/AP2 interaction blockers – biochemical, validation set, GST-AP2 beads, flow cytometry, pilot screen (AID 504541;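 active means inhibition above 54%, about 3 SD of non-fluorescent compounds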;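 further: AP2 carries R879A mutation and is captured from E. coli lysate; bead-bound FITC arrestin peptide fluorescence measuring arrestin peptide binding to AP2; 0% = DMSO wells and 100% = excess unlabeled arrestin peptide control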); conditions: FITC arrestin peptide, at 10 µM, stronger effect = higher value
# [10] = cytosolic pH regulators acting via V-ATPase – S. cerevisiae, pHLuorin, HTS validation (AID 504600; in the data active means response above about 15%;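 further: plate controls were DMSO for no effect and reference compound for full effect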); conditions: V-ATPase proton transport, at 10 µM, stronger effect = higher value
# [11] = system: anti-desmoglein-3 scFv antibody binding to human DSG3; assay: blockers of pathogenic pemphigus antibody–desmoglein-3 binding – biochemical, validation compound set, bead-based, flow cytometry, pilot screen (AID 588368;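 active means binding below the plate cutoff, the plate median minus 3 SD, with a reading above zero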;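 further: signal is the median channel fluorescence of bead-bound GFP antibody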); conditions: Protein G beads, DSG3-Fc, scFv-GFP binding, at 10 µM, stronger effect = lower value
# [12] = system: Botulinum neurotoxin type F light chain protease (Clostridium botulinum); assay: Clostridium botulinum type F light chain protease inhibitors, microsphere substrate cleavage, validation (AID 588459); conditions: multiplex microsphere protease substrate cleavage assay, flow cytometry; at 10 µM; stronger effect = higher value
# [13] = target: Botulinum neurotoxin type A (Clostridium botulinum) (UniProt P0DPI0); assay: BoNT/A light chain protease inhibitors, biochemical, multiplex microsphere flow cytometry, validation set (AID 588460); conditions: at 10 µM, stronger effect = higher value
# [14] = target: Lethal factor (Bacillus anthracis) (UniProt P15917); assay: Bacillus anthracis lethal factor inhibition, microsphere flow cytometry protease assay, validation at 10 µM (AID 588461); conditions: multiplex microsphere protease cleavage assay, stronger effect = higher value
# [15] = Nile Red efflux blockade in pump-expressing yeast – validation compound set, multiplex, phenotypic, pilot screen (AID 588506;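 active means efflux inhibition above 0.42, the validation set average plus 4 SD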;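 further: Nile Red retained in cells so higher fluorescence means more efflux inhibition; 0 = negative control wells and 1 = enniatin B 25 µM full block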); conditions: S. cerevisiae pump-expressing triplex, Nile Red efflux flow cytometry; at 10 µM; stronger effect = higher value
# [16] = target: ATP-binding cassette sub-family B member 6 (Homo sapiens) (UniProt Q9NP58); assay: blockers of ABCB6-driven porphyrin uptake – K562-ABCB6 cells, flow cytometry, validation set, pilot screen (AID 588550;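 active means inhibition above the screen-wide mean plus 3 SD, about 51%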;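 further: 0% = DMSO wells and 100% = benzethonium chloride 70 µM positive control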); conditions: K562-ABCB6 porphyrin accumulation, 1 h, at 10 µM, stronger effect = higher value
# [17] = AML differentiation inducers, ER-HoxA9 marrow cells – cell-based, GFP/MAC1 double positive, flow cytometry, validation set, primary screen (AID 588685;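 active means differentiation response of at least 50%, scaled between solvent and reference control, from cells with both markers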;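 further: compound exposure lasts four days before antibody staining and flow analysis; 0% = DMSO wells and 100% = 5 µM fulvestrant positive control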); conditions: stronger effect = higher value
# [18] = hit retest on RPL19A-GFP reporter strain – cell-based, S. cerevisiae, flow cytometry, cherry picks, mother/daughter gates, confirmation (AID 2270;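 active means GFP response below 50% of the DMSO control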); conditions: 3 h, at 10 µM, stronger effect = lower value, 100 = same GFP as DMSO wells
# [19] = yeast TOR pathway reporter LAP4-GFP change – cell-based, cherry picks, flow cytometry, mother/daughter gates, confirmation (AID 2271;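 active means GFP response above 150% of the DMSO control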;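 further: ratio of sample to DMSO plate mean so 100% equals DMSO level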); conditions: S. cerevisiae LAP4-GFP strain, 3 h, at 10 µM, stronger effect = higher value
# [20] = TOR pathway CIT2 reporter hit retest – S. cerevisiae, GFP fusion, cherry picks, mother/daughter gates, confirmation (AID 2274;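 active means GFP response above 150% of the DMSO level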); conditions: S. cerevisiae CIT2-GFP strain, flow cytometry, 3 h, at 10 µM, stronger effect = higher value
# [21] = measured here: daughter cell gate
# [22] = measured here: mother cell gate
# [23] = measured here: daughter cell gate response
# [24] = measured here: mother cell gate response
# Integrin beta-1 (Homo sapiens) + Integrin alpha-4 (Homo sapiens), sequence (P05556 whole entry, looked up): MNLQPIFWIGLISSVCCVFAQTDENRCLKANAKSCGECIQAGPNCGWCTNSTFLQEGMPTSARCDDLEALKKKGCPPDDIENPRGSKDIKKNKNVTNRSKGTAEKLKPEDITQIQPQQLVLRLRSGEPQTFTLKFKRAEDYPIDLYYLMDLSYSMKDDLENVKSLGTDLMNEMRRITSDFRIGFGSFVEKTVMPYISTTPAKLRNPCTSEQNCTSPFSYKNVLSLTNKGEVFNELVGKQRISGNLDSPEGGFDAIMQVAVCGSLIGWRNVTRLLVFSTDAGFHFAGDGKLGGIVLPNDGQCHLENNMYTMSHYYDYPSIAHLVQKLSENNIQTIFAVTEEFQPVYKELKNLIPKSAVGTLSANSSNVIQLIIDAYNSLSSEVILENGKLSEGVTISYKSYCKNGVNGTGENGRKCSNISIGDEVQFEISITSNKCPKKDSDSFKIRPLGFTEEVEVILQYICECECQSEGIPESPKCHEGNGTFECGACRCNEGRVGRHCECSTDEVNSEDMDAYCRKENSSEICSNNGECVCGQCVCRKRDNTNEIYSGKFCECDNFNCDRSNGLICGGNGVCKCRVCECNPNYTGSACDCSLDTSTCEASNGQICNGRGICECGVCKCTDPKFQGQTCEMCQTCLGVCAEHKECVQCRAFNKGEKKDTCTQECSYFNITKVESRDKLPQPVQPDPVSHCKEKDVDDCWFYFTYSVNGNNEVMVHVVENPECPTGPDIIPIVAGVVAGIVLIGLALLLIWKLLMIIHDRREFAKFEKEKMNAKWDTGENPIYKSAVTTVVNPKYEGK
# Integrin beta-1 (Homo sapiens) + Integrin alpha-4 (Homo sapiens), sequence (P13612 whole entry, looked up): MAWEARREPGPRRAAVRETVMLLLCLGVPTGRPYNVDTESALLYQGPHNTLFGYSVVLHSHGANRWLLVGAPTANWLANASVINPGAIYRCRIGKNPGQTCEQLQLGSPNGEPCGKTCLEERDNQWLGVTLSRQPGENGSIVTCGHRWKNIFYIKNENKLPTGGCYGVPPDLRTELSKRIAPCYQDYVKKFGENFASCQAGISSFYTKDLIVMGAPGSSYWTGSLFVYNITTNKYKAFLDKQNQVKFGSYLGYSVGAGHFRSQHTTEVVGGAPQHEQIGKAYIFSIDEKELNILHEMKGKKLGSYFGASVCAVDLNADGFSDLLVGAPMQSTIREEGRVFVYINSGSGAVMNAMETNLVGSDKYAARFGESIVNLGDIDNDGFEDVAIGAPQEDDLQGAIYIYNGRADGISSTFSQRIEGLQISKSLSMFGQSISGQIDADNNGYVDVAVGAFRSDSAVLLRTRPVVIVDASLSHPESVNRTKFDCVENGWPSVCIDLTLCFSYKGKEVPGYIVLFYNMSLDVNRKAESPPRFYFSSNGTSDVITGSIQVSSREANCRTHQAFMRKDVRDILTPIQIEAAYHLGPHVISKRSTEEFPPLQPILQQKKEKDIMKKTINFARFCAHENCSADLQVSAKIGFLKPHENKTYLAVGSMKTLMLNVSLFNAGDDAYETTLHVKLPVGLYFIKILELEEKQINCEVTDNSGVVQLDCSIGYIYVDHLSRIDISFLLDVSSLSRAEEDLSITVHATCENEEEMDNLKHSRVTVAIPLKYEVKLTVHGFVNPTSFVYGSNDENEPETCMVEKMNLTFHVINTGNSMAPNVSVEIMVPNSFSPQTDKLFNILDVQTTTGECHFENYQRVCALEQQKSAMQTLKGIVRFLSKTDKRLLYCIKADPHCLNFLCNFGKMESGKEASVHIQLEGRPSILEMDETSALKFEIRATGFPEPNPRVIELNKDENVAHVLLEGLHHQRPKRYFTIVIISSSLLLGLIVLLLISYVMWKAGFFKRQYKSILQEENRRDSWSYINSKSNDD
# Beta-adrenergic receptor kinase 1 (Homo sapiens), sequence (P25098 whole entry, looked up): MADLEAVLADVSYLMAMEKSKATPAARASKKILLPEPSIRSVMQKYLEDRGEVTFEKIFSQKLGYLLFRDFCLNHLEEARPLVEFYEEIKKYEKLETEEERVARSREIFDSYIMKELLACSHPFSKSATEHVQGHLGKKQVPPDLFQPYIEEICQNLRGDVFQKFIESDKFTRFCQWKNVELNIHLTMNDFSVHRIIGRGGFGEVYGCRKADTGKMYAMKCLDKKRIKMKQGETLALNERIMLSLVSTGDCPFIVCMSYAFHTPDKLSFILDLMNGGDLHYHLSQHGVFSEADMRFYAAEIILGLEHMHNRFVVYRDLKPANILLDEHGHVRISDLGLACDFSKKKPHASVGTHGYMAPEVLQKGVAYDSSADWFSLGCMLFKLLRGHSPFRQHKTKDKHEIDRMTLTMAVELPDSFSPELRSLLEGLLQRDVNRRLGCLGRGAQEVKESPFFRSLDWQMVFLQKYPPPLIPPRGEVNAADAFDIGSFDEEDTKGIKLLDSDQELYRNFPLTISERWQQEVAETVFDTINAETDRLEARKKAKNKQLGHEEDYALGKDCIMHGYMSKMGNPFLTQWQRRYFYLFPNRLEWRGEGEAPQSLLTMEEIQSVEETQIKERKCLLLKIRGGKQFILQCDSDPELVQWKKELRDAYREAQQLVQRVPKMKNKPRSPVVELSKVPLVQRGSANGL
# ATP-binding cassette sub-family B member 6 (Homo sapiens), sequence (Q9NP58 whole entry, looked up): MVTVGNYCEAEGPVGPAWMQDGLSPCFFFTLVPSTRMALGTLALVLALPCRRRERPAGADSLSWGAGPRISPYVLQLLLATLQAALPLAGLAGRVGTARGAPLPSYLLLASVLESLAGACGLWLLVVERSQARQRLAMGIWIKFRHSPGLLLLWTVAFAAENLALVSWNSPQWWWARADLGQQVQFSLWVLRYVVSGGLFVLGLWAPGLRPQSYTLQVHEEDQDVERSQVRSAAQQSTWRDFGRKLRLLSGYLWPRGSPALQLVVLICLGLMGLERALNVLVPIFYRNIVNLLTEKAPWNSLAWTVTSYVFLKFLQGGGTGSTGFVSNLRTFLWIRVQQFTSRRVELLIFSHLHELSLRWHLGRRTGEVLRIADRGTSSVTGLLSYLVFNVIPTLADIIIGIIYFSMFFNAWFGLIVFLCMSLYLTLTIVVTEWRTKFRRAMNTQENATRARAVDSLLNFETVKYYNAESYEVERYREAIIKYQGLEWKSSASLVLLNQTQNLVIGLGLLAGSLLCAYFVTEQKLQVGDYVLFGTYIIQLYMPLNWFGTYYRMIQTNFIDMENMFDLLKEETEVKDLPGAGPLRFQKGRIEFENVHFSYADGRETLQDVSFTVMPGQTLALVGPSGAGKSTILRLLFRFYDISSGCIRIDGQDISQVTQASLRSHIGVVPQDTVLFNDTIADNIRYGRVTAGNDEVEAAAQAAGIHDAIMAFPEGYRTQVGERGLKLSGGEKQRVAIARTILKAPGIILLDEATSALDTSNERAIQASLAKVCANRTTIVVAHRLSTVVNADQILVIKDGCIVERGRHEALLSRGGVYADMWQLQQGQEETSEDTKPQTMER
# AP-2 complex subunit beta (Homo sapiens), sequence (P63010 whole entry, looked up, one chain of several): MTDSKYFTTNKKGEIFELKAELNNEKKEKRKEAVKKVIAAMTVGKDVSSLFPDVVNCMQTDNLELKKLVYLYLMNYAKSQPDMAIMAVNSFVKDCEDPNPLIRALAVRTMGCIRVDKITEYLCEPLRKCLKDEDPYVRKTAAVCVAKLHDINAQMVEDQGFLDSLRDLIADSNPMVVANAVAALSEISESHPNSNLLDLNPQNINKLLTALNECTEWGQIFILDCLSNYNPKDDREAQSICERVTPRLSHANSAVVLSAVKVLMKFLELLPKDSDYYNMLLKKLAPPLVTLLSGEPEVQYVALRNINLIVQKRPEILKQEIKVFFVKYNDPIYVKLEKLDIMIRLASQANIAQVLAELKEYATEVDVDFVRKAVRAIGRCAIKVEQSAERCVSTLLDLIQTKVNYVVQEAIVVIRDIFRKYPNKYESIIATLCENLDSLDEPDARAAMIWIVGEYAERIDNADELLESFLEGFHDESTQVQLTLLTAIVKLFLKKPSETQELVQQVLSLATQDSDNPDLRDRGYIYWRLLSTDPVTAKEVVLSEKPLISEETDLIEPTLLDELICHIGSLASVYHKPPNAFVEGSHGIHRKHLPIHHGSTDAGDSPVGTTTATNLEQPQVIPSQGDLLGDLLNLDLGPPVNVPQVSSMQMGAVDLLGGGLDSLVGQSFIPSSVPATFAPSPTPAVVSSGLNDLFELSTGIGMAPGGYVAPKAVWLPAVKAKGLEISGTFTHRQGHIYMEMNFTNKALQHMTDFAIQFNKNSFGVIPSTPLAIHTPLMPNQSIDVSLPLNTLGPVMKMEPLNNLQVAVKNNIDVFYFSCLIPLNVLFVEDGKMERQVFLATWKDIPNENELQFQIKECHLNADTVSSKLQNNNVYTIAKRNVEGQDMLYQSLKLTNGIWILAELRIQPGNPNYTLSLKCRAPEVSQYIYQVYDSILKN
smiles,measurement,setting,value
O=C1C=Cc2ccccc2C1=O,percent of DMSO control GFP,[1],102% (inactive)
same,GFP response vs DMSO,[2],116% (inactive)
same,percent response of DMSO control,[3],116% (inactive)
same,GFP response vs DMSO,[4],89.1% (inactive)
same,double positive events,[5],43.3%
same,vesicle binding response,[5],71.6% (active)
same,inhibition,[6],-65.3% (inactive)
same,superoxide response (% of plate),[7],129% (inactive)
same,aptamer binding inhibition,[8],2% (inactive)
same,inhibition,[9],8% (inactive)
same,response,[10],1.9% (inactive)
same,binding (% of control),[11],109% (inactive)
same,inhibition,[12],-1.2% (inactive)
same,inhibition,[13],1.7% (inactive)
same,inhibition,[14],1.9% (inactive)
same,efflux inhibition (fraction of control),[15],-0.09 (inactive)
same,inhibition,[16],7% (inactive)
same,differentiation response,[17],5.73% (inactive)
CCOC(=O)c1cncn1C(C)c1ccccc1 (stereo not drawn),percent of DMSO control GFP,[1],104% (inactive)
same,percent response of DMSO control,[3],106% (inactive)
same,GFP response vs DMSO,[4],80.2% (inactive)
same,double positive events,[5],60%
same,vesicle binding response,[5],404% (inactive)
same,inhibition,[6],7.85% (inactive)
same,superoxide response (% of plate),[7],97% (inactive)
same,aptamer binding inhibition,[8],4% (inactive)
same,inhibition,[9],-10.9% (inactive)
same,response,[10],2.71% (inactive)
same,binding (% of control),[11],101% (inactive)
same,efflux inhibition (fraction of control),[15],0.27 (inactive)
same,inhibition,[16],12% (inactive)
same,differentiation response,[17],2.2% (inactive)
O=C(O)c1[nH]c(=O)[nH]c(=O)c1F,GFP response vs DMSO,[18],96.9% (inactive)
same,GFP response vs DMSO,[18]; [21],97.6%
same,GFP response vs DMSO,[18]; [22],95.6%
same,GFP response relative to DMSO,[19],100% (inactive)
same,GFP response relative to DMSO,[19]; [23],97.5%
same,GFP response relative to DMSO,[19]; [24],100%
same,"GFP response, % of DMSO",[20],100% (inactive)
same,"GFP response, % of DMSO",[20]; [21],99.3%
same,"GFP response, % of DMSO",[20]; [22],100%
O=C1NC(=O)N(Cc2ccco2)C(=O)/C1=C\c1ccc(-c2ccc(F)cc2)o1,GFP response vs DMSO,[18],96.9% (inactive)
same,GFP response vs DMSO,[18]; [21],97.6%
same,GFP response vs DMSO,[18]; [22],94%
same,GFP response relative to DMSO,[19],119% (inactive)
same,GFP response relative to DMSO,[19]; [23],115%
same,GFP response relative to DMSO,[19]; [24],121%
same,"GFP response, % of DMSO",[20],91.7% (inactive)
same,"GFP response, % of DMSO",[20]; [21],99.3%
same,"GFP response, % of DMSO",[20]; [22],83.7%
O=C1NC(=O)C(=Cc2ccc(Sc3ccccc3)o2)C(=O)N1,GFP response vs DMSO,[18],103% (inactive)
same,GFP response vs DMSO,[18]; [21],93.1%
same,GFP response vs DMSO,[18]; [22],89.2%
same,GFP response relative to DMSO,[19],140% (inactive)
same,GFP response relative to DMSO,[19]; [23],107%
same,GFP response relative to DMSO,[19]; [24],148%
same,"GFP response, % of DMSO",[20],91.2% (inactive)
same,"GFP response, % of DMSO",[20]; [22],77.2%
